# Measurements reported in PubChem BioAssay (NCATS).
# Results filed as inconclusive are left out. A call without a number means that no potency is given here. The source made the active and inactive calls. Calls follow the shape of the dose curve; as a rule, active = well fitted curve in the direction sought with a large enough effect; inconclusive = small, poorly fitted or top-dose-only effect, or another doubt; inactive = no such curve, though single readings can be large; an effect the other way counts as inactive or inconclusive.
# Tests used:
# [1] = qHTS of pediatric cancer cell lines to identify multiple opportunities for drug repurposing: Primary screen for TC32 cells (AID 1347089); also: nearly all actives have a fitted effect of over 60% in size
# How it was run: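 A viability screen of TC32 cells was run over 48 h, with primary MIPE doses spanning 0.78 nM–46 µM and NPC doses 0.59 nM–46 µM. ATP luminescence (CellTiter-Glo) served as the read-out.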
# [2] = qHTS of pediatric cancer cell lines to identify multiple opportunities for drug repurposing: Primary screen for SJ-GBM2 cells (AID 1347091); also: potency is read from the fitted curve at half-maximal effect
# How it was run: (§1)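 Cell viability, CellTiter-Glo luminescence; 500-1,000 cells/well, 8- or 11-point titration, 48 h compound exposure at 37 degrees C, 5% CO2. Controls: DMSO neutral, bortezomib 2.3 µM final as positive.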
# [3] = qHTS of pediatric cancer cell lines to identify multiple opportunities for drug repurposing: Primary screen for BT-37 cells (AID 1347094); also: series mostly up to about 57 µM
# How it was run: (§2)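 Viability was measured as metabolically active cells after 48 hours of treatment, read by CellTiter-Glo luminescence. Compounds were tested at multiple final concentrations, giving concentration-response curves.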
# [4] = qHTS of pediatric cancer cell lines to identify multiple opportunities for drug repurposing: Primary screen for NB-EBc1 cells (AID 1347095); also: potency is read from the fitted curve at half-maximal effect
# How it was run: as §2
# [5] = qHTS of pediatric cancer cell lines to identify multiple opportunities for drug repurposing: Primary screen for U-2 OS cells (AID 1347096); also: nearly all actives have a fitted effect of over 50% in size
# How it was run: (§3)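 Cells (500-1,000/well) rested 5 h, then received compounds for 48 h; metabolically active cells were measured by CellTiter-Glo luminescence. Final concentrations spanned up to 46 µM (MIPE, 11-point) or 0.59 nM-46 µM (NPC, 8-point) in primary screens, 11-point in follow-ups.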
# [6] = qHTS of pediatric cancer cell lines to identify multiple opportunities for drug repurposing: Primary screen for BT-12 cells (AID 1347101); also: nearly all actives have a fitted effect of over 25% in size; also: potency is read from the fitted curve at half-maximal effect
# How it was run: as §3
# [7] = qHTS of pediatric cancer cell lines to identify multiple opportunities for drug repurposing: Primary screen for OHS-50 cells (AID 1347103); also: nearly all actives have a fitted effect of over 40% in size; also: potency is read from the fitted curve at half-maximal effect
# How it was run: as §3
# [8] = qHTS of pediatric cancer cell lines to identify multiple opportunities for drug repurposing: Primary screen for RD cells (AID 1347104); also: nearly all actives have a fitted effect of over 55% in size; also: potency is read from the fitted curve at half-maximal effect
# How it was run: as §2
# [9] = qHTS of pediatric cancer cell lines to identify multiple opportunities for drug repurposing: Primary screen for MG 63 (6-TG R) cells (AID 1347105); also: nearly all actives have a fitted effect of over 50% in size; also: potency is read from the fitted curve at half-maximal effect
# How it was run: as §2
# [10] = qHTS of pediatric cancer cell lines to identify multiple opportunities for drug repurposing: Primary screen for control Hh wild type fibroblast cells (AID 1347106);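 also: series mostly up to about 46 µM; a drop in luminescence marks cytotoxicity and a rise apparent proliferation; nearly all actives have a fitted effect of over 55% in size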
# How it was run: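 Cells (500-1,000/well) in growth media were settled 5 h at 37 degrees C, then given compounds for 48 h. Viability was read as CellTiter-Glo luminescence. Primary runs used MIPE at 11 points (0.78 nM-46 µM) and NPC at 8 points (0.59 nM-46 µM); follow-ups used 11 points.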
# [11] = qHTS of pediatric cancer cell lines to identify multiple opportunities for drug repurposing: Primary screen for Rh30 cells (AID 1347107); also: series mostly up to about 46 µM; nearly all actives have a fitted effect of over 75% in size
# How it was run: as §3
# [12] = qHTS of pediatric cancer cell lines to identify multiple opportunities for drug repurposing: Primary screen for SK-N-MC cells (AID 1347093); also: potency is read from the fitted curve at half-maximal effect
# How it was run: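 Metabolically active cells were quantified by ATP-dependent luminescence (CellTiter-Glo, 15 min at room temperature) following 48 h treatment. Cells had been plated at 500-1,000 per well and settled for 5 h beforehand.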
# [13] = qHTS of pediatric cancer cell lines to identify multiple opportunities for drug repurposing: Primary screen for Saos-2 cells (AID 1347097); also: nearly all actives have a fitted effect of over 40% in size; also: potency is read from the fitted curve at half-maximal effect
# How it was run: as §2
# [14] = qHTS of pediatric cancer cell lines to identify multiple opportunities for drug repurposing: Primary screen for SK-N-SH cells (AID 1347098); also: nearly all actives have a fitted effect of over 65% in size; also: potency is read from the fitted curve at half-maximal effect
# How it was run: as §3
# [15] = qHTS of pediatric cancer cell lines to identify multiple opportunities for drug repurposing: Primary screen for NB1643 cells (AID 1347099); also: nearly all actives have a fitted effect of over 50% in size; also: potency is read from the fitted curve at half-maximal effect
# How it was run: as §2
# [16] = qHTS of pediatric cancer cell lines to identify multiple opportunities for drug repurposing: Primary screen for A673 cells (AID 1347092); also: nearly all actives have a fitted effect of over 45% in size; also: potency is read from the fitted curve at half-maximal effect
# How it was run: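 Titration-based qHTS on A673 cells: MIPE compounds spanned 11 points (0.78 nM to 46 µM final), NPC compounds 8 points (0.59 nM to 46 µM final). Viability after 48 h was measured by ATP luminescence.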
# [17] = qHTS of pediatric cancer cell lines to identify multiple opportunities for drug repurposing: Primary screen for LAN-5 cells (AID 1347100); also: potency is read from the fitted curve at half-maximal effect
# How it was run: as §3
# [18] = qHTS of pediatric cancer cell lines to identify multiple opportunities for drug repurposing: Primary screen for DAOY cells (AID 1347090); also: series mostly up to about 46 µM; nearly all actives have a fitted effect of over 55% in size
# How it was run: as §1
# [19] = qHTS of pediatric cancer cell lines to identify multiple opportunities for drug repurposing: Primary screen for Rh18 cells (AID 1347102); also: nearly all actives have a fitted effect of over 65% in size
# How it was run: as §3
Compound,Potency [1],Potency [2],Potency [3],Potency [4],Potency [5],Potency [6],Potency [7],Potency [8],Potency [9],Potency [10],Potency [11],Potency [12],Potency [13],Potency [14],Potency [15],Potency [16],Potency [17],Potency [18],Potency [19]
COc1ccc(C2Sc3ccccc3N(CCN(C)C)C(=O)C2OC(C)=O)cc1 (configuration not stated),inactive,inactive,inactive,inactive,inactive,inactive,inactive,inactive,inactive,inactive,inactive,,,,,,,,
C[C@H](NC(=O)C(=O)Nc1ccccc1C(C)(C)C)C(=O)N[C@@H](CC(=O)O)C(=O)COc1c(F)c(F)cc(F)c1F,inactive,inactive,inactive,inactive,,,inactive,,14.8 µM (active),inactive,inactive,5.9 µM (active),18.7 µM (active),inactive,9.35 µM (active),,,,
COC(=O)C1=CO[C@@H](O)[C@@H]2C(CO)=CC[C@@H]12,inactive,,inactive,,inactive,,,inactive,,inactive,inactive,,inactive,,,inactive,20.9 µM (active),,
CCOC1OC(=O)C[C@H]1NC(=O)[C@@H]1CCCN1C(=O)[C@@H](NC(=O)c1ccc(N)c(Cl)c1)C(C)(C)C (some centres not stated),inactive,1.87 µM (active),,8.33 µM (active),inactive,1.37 µM (active),1.22 µM (active),,inactive,inactive,inactive,,1.18 µM (active),,,0.118 µM (active),0.833 µM (active),,
NC(=O)NN=Cc1ccc([N+](=O)[O-])o1,,inactive,inactive,inactive,inactive,,inactive,inactive,inactive,inactive,inactive,inactive,inactive,inactive,,,,inactive,inactive
Cn1c(N2CCCCS2(=O)=O)nc(C(=O)NCc2ccc(F)cc2)c(O)c1=O,,inactive,inactive,inactive,inactive,inactive,inactive,inactive,inactive,inactive,,inactive,,inactive,inactive,inactive,inactive,inactive,inactive
CC(C)n1cnc2c(NCCCCCCNC(=O)OC(C)(C)C)nc(NCCO)nc21,inactive,,,inactive,inactive,,,33.2 µM (active),inactive,inactive,,,inactive,inactive,inactive,18.7 µM (active),,,inactive
O=C(Nc1cccc(Br)c1)c1cccc(S(=O)(=O)N2CCCCCC2)c1,inactive,,,,inactive,,19.3 µM (active),,,,,,16.6 µM (active),,,,,,
O=C(O)[C@H]1O[C@H](Oc2cc3oc(-c4ccccc4)cc(=O)c3c(O)c2O)[C@H](O)[C@@H](O)[C@H]1O,,inactive,inactive,inactive,inactive,inactive,,inactive,inactive,inactive,,,,inactive,0.118 µM (active),inactive,inactive,inactive,
COc1cccc2c1CCCC2CCCN1CCN(C2CCCCC2)CC1 (configuration not stated),,18.7 µM (active),,,inactive,24.3 µM (active),19.3 µM (active),26.4 µM (active),inactive,inactive,,18.7 µM (active),,,,inactive,26.4 µM (active),inactive,
COc1ccc(Cc2ccc(NC(N)=O)cc2)cc1-c1cccc(Cl)c1,inactive,,,inactive,,inactive,,inactive,inactive,inactive,inactive,18.7 µM (active),inactive,,16.6 µM (active),,,,inactive
COC[C@@H](c1ccc(C(F)(F)F)cc1)N1CCN(C2(C)CCN(C(=O)c3c(C)ncnc3C)CC2)C[C@H]1C,inactive,,inactive,inactive,inactive,inactive,,inactive,,,inactive,3.32 µM (active),inactive,5.41 µM (active),18.7 µM (active),,,,inactive
NC(=O)c1cccc2[nH]c(-c3ccc([C@H]4CCCN4)cc3F)nc12,,inactive,,18.7 µM (active),inactive,inactive,,inactive,,inactive,inactive,,inactive,,,11.8 µM (active),,inactive,inactive
